In PubChem BioAssay AID624331 (National Center for Advancing Translational Sciences (NCATS), 2012) one finds Potency data, which are given here for 39 molecules.

Structures are written as SMILES. Results filed as inconclusive are left out. Where a call stands in place of a potency, no number is given. Active and inactive are the calls of the source. The call rests on the fitted dose curve; in most records, active means well fitted activation curve with a large enough effect; inconclusive means small, poorly fitted or top-dose-only effect; inactive means no such curve, though single readings can be large or run the other way.
Potency means the concentration at half of the fitted maximal effect.

This experiment in a line: qHTS assay for re-activators of p53 using a Luc reporter: Hit Validation with no p53 Expressed. To be noted: p53-null cells, luciferase reporter counter-screen; series mostly up to 46.1 µM. The essentials:
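Without p53 expression, cells (1000/well, Opti-MEM + 10% FBS) were exposed 24 h at 37 deg C to compounds in a 1:5 series from 10 mM stock (top 46.1 µM in well). Luminescent signal read 10 min after Amplite addition; actives flag unspecific activation.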
As to `c1ccc(-n2ncc3c(N4CCCCC4)ncnc32)cc1`, the Potency entry is “inactive”.

In the case of `CC(=O)N/C(=C/c1ccc2c(c1)OCO2)C(=O)Nc1ccccc1`, the Potency entry is “inactive”.

Consider `C=CCn1c(C)cc(C(=O)COC(=O)c2ccc(N)c([N+](=O)[O-])c2)c1C`, for which the Potency entry was “inactive”.

On to `Cc1ccc(S(=O)(=O)c2cn(CC(=O)Nc3ccccc3)c3ccc(F)cc3c2=O)cc1`, for which the Potency entry is “inactive”.

Consider `CCOc1ccc(OCc2cccc(C(=O)N3CCCC3)c2)cc1`, for which the Potency result is “inactive”.

Regarding `O=C(NN=C1CCCCCC1)c1cccs1`, the Potency entry is “inactive”.

Take `O=c1oc(CCO)cc2ccc(C#Cc3ccsc3)cc12`: the Potency entry was “inactive”.

`CC(C)CNC(=S)Nc1ccc(Oc2ccccc2)cc1`: the Potency result was “inactive”.

As to `Cc1ccsc1/C=C(\C#N)C(=O)Nc1c(C)n(C)n(-c2ccccc2)c1=O`, the Potency result was “inactive”.

With `Cc1nonc1NCn1nnc2ccccc21`, the Potency entry was “inactive”.

Consider `N#C/C(Cn1c[n+](NC(=O)Nc2ccccc2)cn1)=N/O`, for which the Potency entry was “inactive”.

Take `Cc1nn2cc(-c3ccc(-c4ccccc4)cc3)nc2s1`: the Potency was 731 nM (active).

`FC(F)(F)c1nnc2c(Sc3ccccn3)nc3ccccc3n12`: the Potency entry is “inactive”.

With `NC(=O)c1cc(Cl)ccc1OCC(=O)Nc1ccc2c(c1)OCO2`, the Potency entry was “inactive”.

Regarding `Cc1ccc(NC(=O)COc2ccc3c(c2)OCO3)c(Cl)c1`, the Potency entry was “inactive”.

Turning to `Cc1cc(C(=O)Nc2nc3c(s2)CCCC3)cs1`, the Potency result was “inactive”.

`Cc1cccc(N2CCN(S(=O)(=O)c3ccc4c(c3)CCC(=O)N4)CC2C)c1` (centres undefined): the Potency result was “inactive”.

For `Nc1c(C(=O)CSc2nc3ccccc3o2)c(=O)[nH]c(=O)n1C1CC1`, the Potency result is “inactive”.

Regarding `CCC(=O)Nc1cccc(NC(=S)NC(=O)c2ccc(Cl)cc2)c1`, the Potency entry was “inactive”.

Consider `C=Cc1ccc(Cn2c(=O)n(CCCOC)c(=O)c3sccc32)cc1`, for which the Potency entry was “inactive”.

For `CCOC(=O)c1cccc(C2=CC(=O)C[C@H](c3ccc(OC)cc3)C2)c1`, the Potency result is “inactive”.

Regarding `O=C(NC1CC1)c1cccc(NC(=O)c2cn3ccccc3n2)c1`, the Potency entry is “inactive”.

For the molecule `Cc1sc(NC(=O)c2ccc(Cl)s2)c(C(N)=O)c1C`, the Potency result was “inactive”.

As to `CCOP(=O)(OCC)C(NC(=O)Nc1ccccc1)C(N)=O` (centres undefined), the Potency entry was “inactive”.

In the case of `O=C(CSc1nnc(-c2ccc(O)cc2)o1)Nc1ccc2c(c1)OCCO2`, the Potency entry is “inactive”.

Take `O=[N+]([O-])c1ccc(/C=N/NC(=S)Nc2ccccc2F)o1`: the Potency entry is “inactive”.

Consider `COc1ccc(C2SCCN2C(=S)Nc2ccc(Cl)cc2)cc1` (centres undefined), for which the Potency entry is “inactive”.

Take `COCCn1c(SCC(=O)c2c(N)n(C3CC3)c(=O)[nH]c2=O)nnc1-c1cccc(C)c1`: the Potency result was “inactive”.

Turning to `CCCCOC(=O)c1ccc(NC(=O)CSc2nncn2C)cc1`, the Potency result is “inactive”.

With `CCOC(=O)c1[nH]c(C)c(C(=O)NCCC2=CCCCC2)c1C`, the Potency entry is “inactive”.

As to `Cc1c(/C(O)=C2/C(=O)C(=O)N(Cc3cccnc3)C2c2cccs2)cnn1-c1ccccc1` (centres undefined), the Potency result was “inactive”.

On to `O=C(COc1ccc(Cl)cc1Cl)Nc1ccc(Cl)cn1`, for which the Potency entry was “inactive”.

As to `O=C(c1cccc(S(=O)(=O)NCc2ccc3c(c2)OCO3)c1)N1CCCC1`, the Potency result was “inactive”.

`O=C(Cn1cc(SCc2ccc(F)cc2)c2ccccc21)N1CCOCC1`: the Potency entry was “inactive”.

Turning to `CS(=O)(=O)n1nc(-c2ccc(Cl)cc2)nc1SCc1ccccc1`, the Potency result is “inactive”.

As to `Cc1cc(NC(=O)c2ccc3c(c2)OCCO3)no1`, the Potency result is “inactive”.

Regarding `Cc1ccc(NC(=S)NC(=O)c2cccs2)cc1F`, the Potency result was “inactive”.

Regarding `COc1ccccc1C(=O)CC(=O)c1ccccc1`, the Potency entry was “inactive”.

With `CN(C)/C=N/c1cnc(C(=O)c2ccc(Cl)cc2)n1C`, the Potency result is “inactive”.
